Bioassay records as filed in PubChem.
Mito fusion act: qHTS Assay for Small Molecule Inhibitors of Mitochondrial Division or Activators of Mitochondrial Fusion. S. cerevisiae fusion-defective mutant growth rescue, CellTiterGlo 48 h. 0.23% of 320,000 active. AID 485298, 2010. Potency, µM (titrated, usually from 46.1 µM), without a hit: top-dose growth rescue (activation), hits mostly activators; note: potency is the fitted concentration of half-maximal effect; % of control where 0% means no effect; nearly all actives have a fitted effect of over 45% in size
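Temperature-sensitive fusion-defective S. cerevisiae (e.g. fzo1-1, mgm1-5) were grown with compound in YPEG medium (3% ethanol, 3% glycerol) for 48 hours at 37C. Growth rescue was measured as viability by CellTiterGlo luminescence after 10 minutes at ambient.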
ClpP mod: qHTS Assay for Activators of ClpP. purified B. subtilis ClpP, FRET peptide cleavage, 20 min. Potency, µM (top dose mostly 57.5 µM), without a hit: top-dose activity change, negative = active. 1.9% of 340,000 active. AID 651965, 2013; active = well fitted falling curve with a large enough effect; inconclusive = small, poorly fitted or top-dose-only effect; inactive = no such curve, though single readings can be large or run the other way; note: potency is the fitted concentration of half-maximal effect; the source files actives as falling curves though it sought activators and does not explain the sign; nearly all actives have a fitted effect of over 65% in size
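ClpP 10 microg/mL final, pH 8 Tris/KCl buffer with BSA, glycerol, Tween-20; compound pinned in; FRET-FV substrate; RT 20 min; Ex320/Em430; ΔFRET vs ADEP 5.8 microM, DMSO, no enzyme.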
mIDH1 inhibitor: qHTS for Inhibitors of mutant isocitrate dehydrogenase 1 (IDH1): qHTS | IDH1-R132H enzyme, NADPH consumption, diaphorase/resazurin fluorescence | Potency, µM (series often up to 76.6 µM), without a hit: top-dose activity change, negative = inhibition, usual class: inhibitors | 0.093% of 390,000 active; note: potency is the fitted concentration of half-maximal effect; % is set by controls: 0 for no effect and ±100 for the full control effect; nearly all actives have a fitted effect of over 65% in size
Target sequence (O75874 whole entry R132H, stated change not applied): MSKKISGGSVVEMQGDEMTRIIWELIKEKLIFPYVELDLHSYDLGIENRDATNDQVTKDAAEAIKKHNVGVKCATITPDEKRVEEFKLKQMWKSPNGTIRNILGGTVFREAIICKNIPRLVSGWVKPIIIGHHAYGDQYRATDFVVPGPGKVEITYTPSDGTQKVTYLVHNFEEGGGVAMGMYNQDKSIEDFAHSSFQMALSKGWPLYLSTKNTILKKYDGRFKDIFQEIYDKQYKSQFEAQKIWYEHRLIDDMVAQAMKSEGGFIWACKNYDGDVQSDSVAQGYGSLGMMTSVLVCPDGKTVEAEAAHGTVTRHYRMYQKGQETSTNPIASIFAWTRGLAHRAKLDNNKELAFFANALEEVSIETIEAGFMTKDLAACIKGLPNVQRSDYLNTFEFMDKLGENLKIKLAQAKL
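IDH1-R132H (0.5 ug/mL dispensed) in pH 7.5 Tris buffer was preincubated 30 min with compound, then given a substrate mix of 0.016 mM NADPH and 2 mM alpha-KG for 80 min at room temperature; remaining NADPH was read by diaphorase/resazurin fluorescence.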
ASM inhibitor: Inhibitors of Secretory Acid Sphingomyelinase (S-ASM): qHTS; Sphingomyelin phosphodiesterase (Homo sapiens), P17405; placental ASM, HMU-PC fluorogenic substrate, 60 min; Potency, µM (doses to about 57.5 µM), inactives show top-dose activity change, negative = inhibition, usual class: inhibitors; 0.006% of 340,000 active; AID 504937, 2011; note: potency is the fitted concentration of half-maximal effect
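HMU-PC0 cleavage (9 uM final) by human placental ASM, 60 min at 37 °C following 10 min compound exposure at RT; stopped at pH 10, fluorescence Ex 386/Em 447 nm.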
LDHA inh: qHTS assay for inhibitors of human lactate dehydrogenase | purified LDHA, NADH/diaphorase-resazurin fluorescence; stronger effect = lower value | 0.15% of 480,000 active | L-lactate dehydrogenase A chain (Homo sapiens), P00338 | activity change, % (values are at about 110 or 230 µM); in the data active = activity change below about -30%; inconclusive = mostly about -25% to -30%;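 note: plate controls were DMSO wells for no effect and wells without enzyme for full effect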
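Enzyme activity of human lactate dehydrogenase 5 (2 nM; 0.06 mM NADH, 0.2 mM pyruvate, 5 min, RT) is measured via a resazurin/diaphorase fluorescence readout of residual NADH.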
RGS4 inh: Inhibitors of Regulator of G Protein Signaling (RGS) 4: qHTS; Regulator of G-protein signaling 4 (Homo sapiens), P49798; Potency, µM (series often up to 114 µM), for the others: top-dose activity change, negative = inhibition, hits mostly inhibitors; 0.039% of 390,000 active; AID 504845, 2011; Transcreener GDP fluorescence polarization, RGS4-accelerated GTP hydrolysis; note: potency is the fitted concentration of half-maximal effect; % is set by controls: 0 for no effect and ±100 for the full control effect; nearly all actives have a fitted effect of over 75% in size
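MLSMR compounds (23 nl, pin-transferred) preincubated 10 min at room temperature with a 500nM (2x) first reagent, then RGS4 at 900nM (2x) plus Transcreener GDP mix added; fluorescence polarization (620/688 nm) read before and after 90 min at 30 °C.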
An asterisk follows results filed as active; ? = inconclusive; nt = not tested or not shown; [ ] = remark or other dose. Many of the other results were omitted from the sample, so hits are more common in it than they were. Unless noted, calls come from the whole dose curve; as a rule, active = well fitted curve in the direction sought with a large enough effect; inconclusive = small, poorly fitted or top-dose-only effect, or another doubt; inactive = no such curve, though single readings can be large; an effect the other way counts as inactive or inconclusive.

SMILES | Mito fusion act | ClpP mod | mIDH1 inhibitor | ASM inhibitor | LDHA inh | RGS4 inh
C[n+]1ccc(/C=C/c2ccc(Br)cc2)cc1 | -13% | ? | 3% | 33% | -32* | -35%
CCc1cccc(C)c1NC(=O)COC(=O)c1ccc2c(c1)S(=O)(=O)c1ccccc1C2=O | -3% | -2% | 4% | 0% | -4 | 17%
COc1ccccc1N1CCN(C(C)C(=O)N2CC(C)OC(C)C2)CC1 (stereo not given) | -1% | nt | -4% | 1% | -39* | 9%
Cc1ccc(-n2cnc3cc(NCc4cccs4)ccc32)cc1 | 2% | 22µM* | 5% | -3% | 16 | 4%
O=C(Nc1cccc(COc2cccc(F)c2)c1)c1cc[n+]([O-])cc1 | nt | nt | nt | nt | -5 | nt
Cc1ccc(S(=O)(=O)c2nnn3c2nc(NC2CCCCC2)c2sccc23)cc1C | nt | ? | nt | nt | -5 | 14%
Cc1cc(C)nc(NC(=O)/C=C/c2ccccc2Cl)c1 | 25µM* | 1% | 6% | -2% | 4 | -13%
Nc1ccccc1OCCOCCOc1ccccc1N | 0% | 22µM* | -2% | -4% | 17 | 0%
O=C(N/N=C(\c1ccccc1)c1ccccn1)c1ccccc1Cl | -6% | 8.9µM* | -1% | 0% | 1 | 6%
COc1ccc(N(C)C(=O)CCC(=O)Nc2ccc3nc(N4CCOCC4)cc(C)c3c2)c(OC)c1 | 1% | 28µM* | 3% | 466% | 10 | 21%
COc1cccc(-c2cc(=O)[nH][nH]2)c1 | ? | nt | 4% | 1% | 7 | 5%
Cc1ccc(-c2nc3ccccn3c2C=O)cc1 | 15% | -7% | -2% | 1% | -3 | -44%[56.9 µM]
Cc1cccc(C(=O)Sc2ccc(Cl)cc2)c1 | nt | nt | nt | nt | -8 | nt
Cc1ccccc1-c1nc(CNC(=O)Nc2ccc(Cl)cc2)c(C)o1 | nt | nt | nt | nt | -6 | nt
Cn1cc(Br)c(C(=O)N/N=C/c2cccc(OC3CSC3)c2)n1 | ? | -2% | 14% | -2% | -8 | 2%
COc1ccc2[nH]c(=O)c(C(c3nnnn3C3CCCCC3)N3CCN(C)CC3)cc2c1 (stereo not given) | 2% | 32µM* | 2% | 253% | 6 | -16%
CCCOC(=O)c1ccc(Oc2c(C)oc3cc(O)ccc3c2=O)cc1 | nt | nt | nt | nt | 9 | nt
O/N=C/c1c(F)c(F)c(F)c(F)c1F | nt | nt | nt | nt | 2 | nt
CCOc1ccc(CNC(=O)CS(=O)(=O)Cc2nc(-c3ccccc3C)oc2C)cc1 | nt | nt | nt | nt | -8 | nt
CCOC(=O)CCc1c(C)nc2cc(-c3ccc(Cl)cc3)[nH]n2c1=O | 1% | ? | 5% | -1% | 1 | -4%
CCCCOc1ccc(S(=O)(=O)NCc2csc(-c3ccc(OC)cc3)n2)cc1 | nt | 13µM* | nt | nt | -20 | 23%
CCOC(=O)Cc1c(C)nc2c(-c3ccccc3)c(-c3ccccc3)[nH]n2c1=O | -3% | 22µM* | 6% | -2% | 3 | 24%
COC(=O)CNC(=O)C1CCN(c2nc(C)cc(C)n2)CC1 | 0% | 32µM* | 7% | 1% | -4 | 13%
COc1ccc2c(c1)CCC/C2=N\OC(=O)c1cc(Cl)ccc1OC | nt | nt | nt | nt | 3 | nt
